In PubChem BioAssay (NCATS):
Inconclusive results are not listed. The source made the active and inactive calls. Unless noted, calls follow the shape of the dose curve; as a rule, active = well fitted curve in the direction sought with a large enough effect; inconclusive = small, poorly fitted or top-dose-only effect, or another doubt; inactive = no such curve, though single readings can be large; an effect the other way counts as inactive or inconclusive.

How the values were obtained:
[1] = qHTS for differential inhibitors of proliferation of Plasmodium falciparum line 3D7 (AID 1876);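 also: parasite growth measured after three days of culture; 0% = vehicle wells and -100% = reference inhibitor wells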
[2] = qHTS for differential inhibitors of proliferation of Plasmodium falciparum line D10 (AID 1877);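 also: parasites grown with compound for 72 h before DNA staining; plate controls were vehicle wells for no effect and reference inhibitor wells for full effect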
[3] = qHTS for differential inhibitors of proliferation of Plasmodium falciparum line Dd2 (AID 1882); details: Potency: Plasmodium falciparum Dd2 proliferation inhibition;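 also: series mostly up to about 29 µM; plate controls were DMSO vehicle for no effect and 0.29 µM artemisinin for full effect; nearly all actives have a fitted effect of over 65% in size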
Method in brief: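 Dd2-infected erythrocytes (0.3% parasitemia, 2.5% hematocrit final) incubated with compound 72 h at 37 C, 5% CO2; lysed with saponin/Triton buffer containing SYBR Green I, incubated overnight in the dark, then read by fluorescence (485/535 nm). Normalized to 0.29 uM artemisinin and DMSO.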

[4] = qHTS for differential inhibitors of proliferation of Plasmodium falciparum line W2 (AID 1883); details: Potency: Plasmodium falciparum W2 proliferation inhibition;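 also: parasites grown with compound for 72 h before lysis and staining; 0% = vehicle wells and -100% = control inhibitor wells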
[5] = qHTS for differential inhibitors of proliferation of Plasmodium falciparum line HB3 (AID 1886); details: Potency: Plasmodium falciparum HB3 proliferation inhibition;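 also: parasites grown with compound for 72 h before SYBR Green readout; plate controls were vehicle for no effect and reference inhibitor for full effect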
[6] = qHTS Assay for Modulators of Human Peripheral Myelin Protein 22 (PMP22) Expression/Activity (AID 1967; active = well fitted curve in the direction sought with a large enough effect in the signal ratio; the % refers to the signal ratio;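 also: 0% = untreated cells and 100% end not stated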)
Method in brief: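 Quantitative HTS in a mouse Schwann cell line expressing dual click beetle luciferases: Pmp22 promoter (green) and control EF-alpha promoter (red). After 24h treatment, corrected green/red signal ratio gave %Activity relative to untreated cells.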

[7] = target: Ferritin light chain (Equus caballus) (UniProt P02791); assay: qHTS Validation Assay for Identification of Novel General Anesthetics (AID 2323); also: series mostly up to about 77 µM; % is scaled to controls: 0 for no effect and ±100 for the full control effect
Sequence of Ferritin light chain (Equus caballus) (P02791 2-175 limits assumed): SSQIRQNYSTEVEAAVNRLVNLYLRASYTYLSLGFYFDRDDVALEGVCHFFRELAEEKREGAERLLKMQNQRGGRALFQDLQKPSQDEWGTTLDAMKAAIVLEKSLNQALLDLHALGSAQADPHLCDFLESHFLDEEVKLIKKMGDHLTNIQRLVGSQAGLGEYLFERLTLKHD
Method in brief: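 Apoferritin from horse spleen (10 uM) was mixed with 1-aminoanthracene at 50% saturation in PBS, then compounds were added. After 10 min at room temperature, fluorescence was read (ex 380 nm, em 535 nm) and normalized to free-probe and complex controls.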

[8] = target: ATP-dependent DNA helicase Q1 (Homo sapiens) (UniProt P46063); assay: qHTS Validation Assay for Inhibitors of RecQ-Like Dna Helicase 1 (RECQ1) (AID 2353);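 also: plate controls were DMSO vehicle for no effect and enzyme-free control for full effect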
Sequence of ATP-dependent DNA helicase Q1 (Homo sapiens) (P46063 whole entry, looked up): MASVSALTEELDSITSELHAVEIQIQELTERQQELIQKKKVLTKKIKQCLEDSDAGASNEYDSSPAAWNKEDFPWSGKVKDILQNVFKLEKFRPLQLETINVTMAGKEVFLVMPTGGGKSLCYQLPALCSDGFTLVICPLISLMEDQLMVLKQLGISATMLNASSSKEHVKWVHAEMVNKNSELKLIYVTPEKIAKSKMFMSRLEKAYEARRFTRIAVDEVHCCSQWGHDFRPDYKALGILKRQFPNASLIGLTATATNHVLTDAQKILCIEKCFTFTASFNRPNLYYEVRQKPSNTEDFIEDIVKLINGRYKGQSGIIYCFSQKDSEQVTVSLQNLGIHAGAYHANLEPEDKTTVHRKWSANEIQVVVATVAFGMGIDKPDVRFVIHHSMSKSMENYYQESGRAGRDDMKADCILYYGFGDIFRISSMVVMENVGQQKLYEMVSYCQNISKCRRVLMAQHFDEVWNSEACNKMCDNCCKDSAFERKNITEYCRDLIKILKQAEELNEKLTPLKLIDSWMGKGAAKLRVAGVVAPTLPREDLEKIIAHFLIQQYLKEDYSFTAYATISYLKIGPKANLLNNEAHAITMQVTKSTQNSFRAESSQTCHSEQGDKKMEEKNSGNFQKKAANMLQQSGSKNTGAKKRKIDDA
Method in brief: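 50 nM RECQ1T1 preincubated 15 min with compound in Tris pH 8.0 buffer with MgCl2, DTT, Tween-20 and 2.5 ug/ml poly(dI-dC); started with 200 nM TAMRA/BHQ-2 forked duplex and 2 mM ATP. Unwinding read as fluorescence (525/598 nm), two reads 2 h apart.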

[9] = Validation screen for small molecules that induce DNA re-replication in MCF 10A normal breast cells (AID 463097); also: 0% is about no effect; nearly all actives have a fitted effect of over 60% in size
Method in brief: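 DNA re-replication was detected as a rise in nuclei with elevated Hoechst fluorescence after a 48 hr compound exposure of MCF 10A cells at 37 C.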

[10] = Quantitative high throughput screen for delayed death inhibitors of the malarial parasite plastid, 96 hour incubation (AID 488745);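 also: luciferase-expressing P. falciparum in erythrocytes at 2% hematocrit and 0.1% parasitemia; series mostly up to about 29 µM; % is scaled to controls: 0 for no effect and ±100 for the full control effect; nearly all actives have a fitted effect of over 70% in size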
Method in brief: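 Infected erythrocytes were added to compound in Albumax-supplemented RPMI 1640 at 0.1% parasitemia and 2% hematocrit (final), incubated 96 h at 37 C under 5% CO2, then luciferase reagent was added and luminescence measured.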

[11] = Quantitative high throughput screen for delayed death inhibitors of the malarial parasite plastid, 48 hour incubation (AID 488752); also: % is scaled to controls: 0 for no effect and ±100 for the full control effect; nearly all actives have a fitted effect of over 65% in size
Method in brief: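 Readout is firefly luciferase luminescence from a reporter integrated into the parasite genome, with lower signal taken as inhibited growth. Infected red cells (0.1% parasitemia, 2% hematocrit final) are cultured with compound for one 48 h cycle at 37 C.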

[12] = target: M-phase phosphoprotein 8 (Homo sapiens) (UniProt Q99549); assay: qHTS Validation Assay for Inhibitors for MPP8 Chromodomain Interactions with Methylated Histone Tails (AID 488949);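 also: AlphaScreen signal from MPP8 chromodomain bound to biotinylated H3K9me3 peptide; top concentration of the series differs between compounds; % is scaled to controls: 0 for no effect and ±100 for the full control effect; nearly all actives have a fitted effect of over 55% in size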
Sequence of M-phase phosphoprotein 8 (Homo sapiens) (Q99549 whole entry, looked up): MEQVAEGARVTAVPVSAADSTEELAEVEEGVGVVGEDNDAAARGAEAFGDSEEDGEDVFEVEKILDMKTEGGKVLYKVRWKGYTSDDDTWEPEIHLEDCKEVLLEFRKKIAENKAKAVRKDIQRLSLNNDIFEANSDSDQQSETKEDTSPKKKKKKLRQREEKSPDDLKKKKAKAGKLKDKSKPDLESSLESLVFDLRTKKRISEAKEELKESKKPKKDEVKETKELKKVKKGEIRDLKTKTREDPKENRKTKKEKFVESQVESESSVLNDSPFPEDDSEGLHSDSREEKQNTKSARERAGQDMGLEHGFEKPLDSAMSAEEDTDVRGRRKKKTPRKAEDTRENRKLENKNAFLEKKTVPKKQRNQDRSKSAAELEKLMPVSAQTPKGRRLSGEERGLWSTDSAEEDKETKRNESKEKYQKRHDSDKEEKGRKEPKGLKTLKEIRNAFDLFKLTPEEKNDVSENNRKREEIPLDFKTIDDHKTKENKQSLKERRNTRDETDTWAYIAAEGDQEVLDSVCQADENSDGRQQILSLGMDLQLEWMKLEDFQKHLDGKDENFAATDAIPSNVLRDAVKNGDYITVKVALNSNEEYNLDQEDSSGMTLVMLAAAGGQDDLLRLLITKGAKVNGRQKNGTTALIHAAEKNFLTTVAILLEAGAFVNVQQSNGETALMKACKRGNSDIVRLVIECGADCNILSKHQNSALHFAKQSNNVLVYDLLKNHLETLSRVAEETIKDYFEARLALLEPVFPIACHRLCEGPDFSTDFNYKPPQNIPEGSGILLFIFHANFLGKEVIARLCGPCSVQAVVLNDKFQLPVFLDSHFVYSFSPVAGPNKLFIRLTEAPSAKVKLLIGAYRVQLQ
Method in brief: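 Disruption of the preformed MPP8–trimethyl-H3K9 peptide complex (both 50 nM, 30 min, RT) is measured after 30 min compound exposure, using AlphaScreen proximity beads; aurintricarboxylic acid titration serves as plate control.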

[13] = target: Transient receptor potential cation channel subfamily V member 1 (Homo sapiens) (UniProt Q8NER1); assay: HTS Assay for Compounds that Act as Enhancers of the Vanilloid Receptor 1 (AID 488979); also: 0% is about no effect
Sequence of Transient receptor potential cation channel subfamily V member 1 (Homo sapiens) (Q8NER1 whole entry, looked up): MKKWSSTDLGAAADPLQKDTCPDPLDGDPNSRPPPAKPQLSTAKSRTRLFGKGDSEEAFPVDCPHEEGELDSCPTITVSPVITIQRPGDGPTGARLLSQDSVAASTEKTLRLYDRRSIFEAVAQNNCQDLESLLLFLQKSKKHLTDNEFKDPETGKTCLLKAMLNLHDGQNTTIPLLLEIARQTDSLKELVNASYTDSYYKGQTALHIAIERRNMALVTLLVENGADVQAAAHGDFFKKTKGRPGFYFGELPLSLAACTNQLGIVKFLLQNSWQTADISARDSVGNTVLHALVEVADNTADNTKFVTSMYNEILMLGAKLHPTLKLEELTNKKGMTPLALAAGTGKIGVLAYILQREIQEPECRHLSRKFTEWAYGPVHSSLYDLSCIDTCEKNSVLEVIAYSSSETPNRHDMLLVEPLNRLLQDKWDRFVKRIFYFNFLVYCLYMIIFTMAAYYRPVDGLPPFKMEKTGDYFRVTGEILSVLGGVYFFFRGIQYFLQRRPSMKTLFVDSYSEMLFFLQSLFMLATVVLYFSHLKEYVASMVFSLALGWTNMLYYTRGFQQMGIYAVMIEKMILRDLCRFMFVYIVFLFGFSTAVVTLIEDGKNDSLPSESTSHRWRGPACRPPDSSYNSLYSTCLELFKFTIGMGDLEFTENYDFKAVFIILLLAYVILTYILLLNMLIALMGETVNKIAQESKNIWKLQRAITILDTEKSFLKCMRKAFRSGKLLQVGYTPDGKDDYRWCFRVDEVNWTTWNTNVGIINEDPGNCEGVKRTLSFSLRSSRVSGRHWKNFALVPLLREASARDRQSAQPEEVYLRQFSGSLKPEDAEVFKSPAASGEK
Method in brief: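 TRPV1-expressing cells loaded with Fluo-8 calcium dye; compounds added and calcium influx read kinetically for 3 min (agonist phase), then capsaicin at EC20 added and read 2 min more for enhancement. Fluorescence ex 480/em 520 nm.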

[14] = target: Thyrotropin receptor (Homo sapiens) (UniProt P16473); assay: qHTS Assay for Antagonists of the Thyroid Stimulating Hormone Receptor (AID 488980); also: series mostly up to about 58 µM; 0% is about no effect
Sequence of Thyrotropin receptor (Homo sapiens) (P16473 whole entry, looked up): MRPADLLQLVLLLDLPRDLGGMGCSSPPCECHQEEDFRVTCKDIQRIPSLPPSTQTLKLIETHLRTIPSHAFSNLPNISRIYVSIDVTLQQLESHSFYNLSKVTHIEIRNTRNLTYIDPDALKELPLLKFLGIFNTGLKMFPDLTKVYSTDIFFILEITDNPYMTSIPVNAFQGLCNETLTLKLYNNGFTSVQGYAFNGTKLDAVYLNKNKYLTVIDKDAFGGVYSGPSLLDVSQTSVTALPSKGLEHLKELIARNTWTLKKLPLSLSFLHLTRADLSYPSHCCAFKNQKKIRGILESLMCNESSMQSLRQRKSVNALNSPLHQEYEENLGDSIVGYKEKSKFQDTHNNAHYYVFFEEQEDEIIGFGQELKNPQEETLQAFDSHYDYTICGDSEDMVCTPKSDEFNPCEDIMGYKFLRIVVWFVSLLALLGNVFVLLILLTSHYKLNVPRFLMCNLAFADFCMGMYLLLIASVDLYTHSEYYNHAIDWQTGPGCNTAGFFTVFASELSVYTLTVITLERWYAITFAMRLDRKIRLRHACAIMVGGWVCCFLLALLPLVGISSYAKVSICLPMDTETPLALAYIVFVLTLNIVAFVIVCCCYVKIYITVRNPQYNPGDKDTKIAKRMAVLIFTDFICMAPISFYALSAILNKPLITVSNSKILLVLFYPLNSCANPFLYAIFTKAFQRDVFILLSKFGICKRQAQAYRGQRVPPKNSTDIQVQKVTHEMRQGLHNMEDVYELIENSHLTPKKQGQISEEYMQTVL
Method in brief: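 Cells expressing human TSHR (HEK293) are dispensed in HBSS/HEPES containing 70 uM RO 20-1724, compound is added, then TSH at EC80 (4 nM final). Antibody in lysis buffer follows, 30 minutes at room temperature before HTRF detection.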

[15] = target: Thyrotropin-releasing hormone receptor (Homo sapiens) (UniProt P34981); assay: qHTS for Small Molecule Agonists and Allosteric Enhancers of Human TRH Receptor: Validation Screen for Agonists (AID 493127;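 active = calcium activation more than 3 SD above the typical response in the agonist read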;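 also: intracellular calcium rise by fluo-8 fluorescence before TRH EC20 addition; 0% is about no effect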); details: TRH receptor agonist cell assay; at 2 µM; stronger effect = higher value
Sequence of Thyrotropin-releasing hormone receptor (Homo sapiens) (P34981 whole entry, looked up): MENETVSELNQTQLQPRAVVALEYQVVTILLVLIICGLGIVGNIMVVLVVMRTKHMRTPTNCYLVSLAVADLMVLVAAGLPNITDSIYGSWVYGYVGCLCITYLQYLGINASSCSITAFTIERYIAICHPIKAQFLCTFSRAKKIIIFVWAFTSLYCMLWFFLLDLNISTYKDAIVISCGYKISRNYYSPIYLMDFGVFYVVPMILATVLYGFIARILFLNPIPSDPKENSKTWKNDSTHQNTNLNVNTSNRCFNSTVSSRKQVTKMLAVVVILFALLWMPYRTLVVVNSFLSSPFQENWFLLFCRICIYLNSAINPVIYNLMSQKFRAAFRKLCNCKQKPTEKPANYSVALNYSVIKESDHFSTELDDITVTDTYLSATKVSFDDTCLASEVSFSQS
Method in brief: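 Cells 2000/well, 10% FCS, 18 h 33.5C/5% CO2 → fluo-8 Ca dye, RT 30 min–1.5 h → FDSS baseline 10 × 1 s → compound added → 230 cycles (1 s/cycle) agonist mode. TRH controls.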

[16] = target: Galactokinase (Homo sapiens) (UniProt P51570); assay: qHTS Validation Assay for Inhibitors of Human Galactokinase (GALK) (AID 493189); also: 0% is about no effect
Sequence of Galactokinase (Homo sapiens) (P51570 whole entry, looked up): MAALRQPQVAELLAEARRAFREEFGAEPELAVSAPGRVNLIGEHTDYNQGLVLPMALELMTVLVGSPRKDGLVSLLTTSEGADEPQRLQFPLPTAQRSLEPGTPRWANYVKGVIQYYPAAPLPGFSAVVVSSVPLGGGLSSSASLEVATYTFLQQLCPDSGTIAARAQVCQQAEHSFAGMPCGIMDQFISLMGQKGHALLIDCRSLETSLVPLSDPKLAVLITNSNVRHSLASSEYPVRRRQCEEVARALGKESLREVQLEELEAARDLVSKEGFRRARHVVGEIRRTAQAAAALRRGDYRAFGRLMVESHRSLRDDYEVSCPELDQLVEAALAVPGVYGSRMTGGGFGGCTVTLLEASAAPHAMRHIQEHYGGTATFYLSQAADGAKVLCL
Method in brief: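 Compounds were pin-transferred into ATP buffer, then GALK-galactose mix was added (final 5 nM enzyme, 100 uM galactose, 35 uM ATP). After 1 h at room temperature, remaining ATP was measured luminescently.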

[17] = target: Voltage-gated inwardly rectifying potassium channel KCNH2 (Homo sapiens) (UniProt Q12809); assay: qHTS Assay for Small Molecule Inhibitors of the Human hERG Channel Activity (AID 588834);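 also: top concentration of the series differs between compounds; % is scaled to controls: 0 for no effect and ±100 for the full control effect; lower thallium flux fluorescence means stronger hERG block; nearly all actives have a fitted effect of over 50% in size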
Method in brief: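 Measured: FluxOR fluorescence after thallium stimulation in U2OS cells transduced with hERG by baculovirus. Compounds pre-incubated around 10 min; medium Opti-MEM with 2% FCS. AC50 from Hill equation.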

[18] = Primary qHTS for small molecule stabilizers of the endoplasmic reticulum resident proteome: Secreted ER Calcium Modulated Protein (SERCaMP) assay (AID 1508630); also: % is scaled to controls: 0 for no effect and ±100 for the full control effect
Method in brief: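 GLuc-SERCaMP-expressing SH-SY5Y cells, pretreated 16 h with compound, are challenged with thapsigargin to empty ER calcium stores; after 4 h, coelenterazine is added directly to the medium and luminescence is imaged.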

COc1ccc(CCN)cc1O
inactive: Potency [1] | Potency [2] | Potency [3] | Potency [4] | Potency [5] | outcome [6] | outcome [7] | Potency [8] | Potency [9] | Potency [10] | Potency [11] | Potency [12] | outcome [13] | outcome [14] | activation [15] 1.06% | outcome [16] | Potency [17] | Potency [18]
